Counter-ions that a name gives are not always drawn. ± gives the standard deviation.

Drawing on the supplement of paper PMC4709259, this text covers mean cell size and cell count for 8 compounds.

For test [1], the system named is Jurkat. The test is described as follows: mean cell size (FSC-A) relative to DMSO control (fraction of control); higher = larger cells. The conditions noted are these: 48 h. In short, it runs like this:
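Jurkat cells at 600 cells/µl were incubated for 1 h and then treated for 48h with the Enzo Screen-Well FDA Approved Drug Library v2.0 at 25µM, with DMSO at 0.9% (v/v) final. Compounds that reduced counts below 20% of controls were retested in 10-fold dilutions down to 25nM. Cell count and mean cell size, taken as forward scatter area, were measured by flow cytometry relative to solvent-only controls. Each plate carried 6-12 controls, and values are means of 3 biological replicates.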

The test system of test [2] is Jurkat. Description: cell count relative to DMSO control (fraction of control); higher = more cells (less growth inhibition). Particulars: 48 h.

Consider `O=C1CCC(N2C(=O)c3ccccc3C2=O)C(=O)N1` (stereo unspecified) [Thalidomide] (concentration: 25 µM), for which, in the test on Jurkat [1], the mean cell size came to 0.922 ± 0.015. The compound also returned a cell count with Jurkat [2] of 1.01 ± 0.12.

`CCC1=C[C@@H]2CN(C1)Cc1c([nH]c3ccccc13)[C@@](C(=O)OC)(c1cc3c(cc1OC)N(C)[C@H]1[C@@](O)(C(=O)OC)[C@H](OC(C)=O)[C@]4(CC)C=CCN5CC[C@]31[C@@H]54)C2` [Vinorelbine] (concentration: 250 nM) yielded a mean cell size in the test on Jurkat [1] of 0.941 ± 0.031. Also, the cell count with Jurkat [2] stood at 0.559 ± 0.048.

`C#C[C@]1(O)CC[C@H]2[C@@H]3CCC4=CC(=O)CC[C@@H]4[C@H]3CC[C@@]21C` [Norethindrone] (concentration: 25 µM) gave a mean cell size in the test with Jurkat [1] of 0.948 ± 0.024. In addition, in the test with Jurkat [2], the cell count worked out at 0.901 ± 0.084.

The compound `CN1C2CCCC1CC(NC(=O)c1nn(C)c3ccccc13)C2` (stereo unspecified) [Granisetron·HCl] (concentration: 25 µM) came in with a mean cell size in the test with Jurkat [1] of 0.9687 ± 0.004. The same compound gave a cell count in the test on Jurkat [2] of 0.899 ± 0.037.

`C[C@@](Cc1ccc(O)c(O)c1)(NN)C(=O)O` [Carbidopa] (concentration: 25 µM): the mean cell size in the test with Jurkat [1] was determined as 0.939 ± 0.027. In the test with Jurkat [2], this compound came in with a cell count of 0.439 ± 0.09.

`CCN(CC)CCNC(=O)c1cc(Cl)c(N)cc1OC` [Metoclopramide·HCl] (concentration: 25 µM) had a mean cell size with Jurkat [1] of 0.951 ± 0.018. In addition, in the test on Jurkat [2], the cell count amounted to 0.758 ± 0.16.

In the test on Jurkat [1], `CN[C@@H]1[C@H](O[C@H]2[C@H](O[C@H]3[C@H](O)[C@@H](O)[C@H](N=C(N)N)[C@@H](O)[C@@H]3N=C(N)N)O[C@@H](C)[C@]2(O)C=O)O[C@@H](CO)[C@H](O)[C@H]1O` [Streptomycin Sulfate] (concentration: 25 µM) had a mean cell size of 0.996 ± 0.028. In addition, in the test with Jurkat [2], the cell count came to 0.791 ± 0.011.

With `CC1=C(CC(=O)O)c2cc(F)ccc2/C1=C\c1ccc([S+](C)[O-])cc1` (stereo unspecified) [Sulindac] (concentration: 25 µM), in the test with Jurkat [1], the mean cell size came to 0.988 ± 0.019. Also, in the test on Jurkat [2], the cell count stood at 0.782 ± 0.083.
